Reference: PubChem BioAssay (NCATS)
Several values for one entry are separate records, joined by “and”; a condition that tells them apart may be missing. Equal entries are not always repeated. Inconclusive results are not listed. Activity calls are given as the source filed them. The call rests on the fitted dose curve; in most records, active means well fitted curve in the direction sought with a large enough effect; inconclusive means small, poorly fitted or top-dose-only effect, or another doubt; inactive means no such curve, though single readings can be large; an effect the other way counts as inactive or inconclusive.

Assay: qHTS of pediatric cancer cell lines to identify multiple opportunities for drug repurposing: Primary screen for SK-N-MC cells (AID 1347093)
Conditions: SK-N-MC viability, CellTiter-Glo luminescence, 48 h; series mostly up to 46 µM
Method in brief: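 Metabolically active cells were quantified by ATP-dependent luminescence (CellTiter-Glo, 15 min at room temperature) following 48 h treatment. Cells had been plated at 500-1,000 per well and settled for 5 h beforehand.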
Potency means the concentration at half of the fitted maximal effect.

Row | Compound | Potency
1 | C[C@]1(c2nc3c(C(N)=O)cccc3[nH]2)CCCN1 | 1.18 µM (active)
2 | COc1ccccc1[C@H](c1cccc2ccccc12)[C@@](C)(C#N)C(=O)N1CCC(c2cccc(C(F)(F)F)c2)CC1 | 1.18 µM (active)
3 | CN(C)C(=O)c1ccc(S(=O)(=O)c2ccc(NC(=O)[C@@](C)(O)C(F)(F)F)c(Cl)c2)cc1 | 16.6 µM (active)
4 | COc1c(Cl)cc2c([nH]c3cnccc32)c1NC(=O)c1cccnc1C | 1.32 µM (active)
5 | CCn1c(-c2nonc2N)nc2c(C#CC(C)(C)O)ncc(OC[C@H]3CCCNC3)c21 | 0.469 µM (active)
6 | Cc1cc2c(F)c(Oc3ncnn4cc(OC[C@@H](C)O)c(C)c34)ccc2[nH]1 | 0.264 µM (active)
7 | COc1ccc(-c2ccc3c(N4CCOCC4)nc(N4C[C@@H](C)O[C@@H](C)C4)nc3n2)cc1CO | 0.0935 µM (active)
8 | CNC(=O)c1ccccc1Sc1ccc2c(/C=C/c3ccccn3)n[nH]c2c1 | 2.99 µM (active)
9 | NC(=O)C1CCCc2c1[nH]c1ccc(Cl)cc21 (stereo unspecified) | 26.4 µM (active)
10 | CO[C@@H]1[C@H](N(C)C(=O)c2ccccc2)C[C@H]2O[C@]1(C)n1c3ccccc3c3c4c(c5c6ccccc6n2c5c31)C(=O)NC4 | 0.662 µM (active)
11 | CCCCCCCc1ccc(CCc2cccc(O)c2C(=O)O)cc1 | 9.35 µM (active)
12 | c1ccc(-c2nn3c(c2-c2ccnc4cc(OCCN5CCOCC5)ccc24)CCC3)nc1 | inactive
13 | C[C@H](NC(=O)Cc1cc(F)cc(F)c1)C(=O)N[C@@H]1C(=O)N(C)c2ccccc2-c2ccccc21 | 5.26 µM (active)
14 | Cc1cc(Nc2nc(N[C@@H](C)c3ncc(F)cn3)ncc2Cl)n[nH]1 | 3.72 µM (active)
15 | COc1cc2nccc(Oc3ccc(NC(=O)NC4CC4)c(Cl)c3)c2cc1C(N)=O | 0.935 µM (active)
16 | COc1cccc2cc(-c3nc(C4CCC(C(=O)O)CC4)n4ncnc(N)c34)[nH]c12 (stereo unspecified) | 0.0235 µM (active)

Assay: qHTS of pediatric cancer cell lines to identify multiple opportunities for drug repurposing: Primary screen for BT-37 cells (AID 1347094)
Conditions: BT-37 viability, CellTiter-Glo luminescence, 48 h; series mostly up to 57.3 µM
Method in brief: (§1)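 Primary screen of approved and investigational compounds on cells in growth media at 37 degrees C, 5% CO2. MIPE set at 11-point and NPC set at 8-point dilutions; viability scored by ATP-based luminescence at 48 hours.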

Row | Compound | Potency
17 | Cc1n[nH]c(C)c1Cc1sc2c(c1C(=O)N1C[C@H](O)CO1)c(=O)n(C)c(=O)n2CC(C)C | inactive
18 | C#Cc1cccc(Nc2ncnc3cc(OCCOC)c(OCCOC)cc23)c1 | 19.3 µM (active) and 11 µM (active)
19 | CC(c1cc2ccccc2s1)N(O)C(N)=O (stereo unspecified) | inactive
20 | CCOc1cc(N2CCC(O)CC2)ccc1Nc1ncc2c(n1)N(C)c1ccccc1C(=O)N2C | 0.0544 µM (active)
21 | Cc1cccc(-c2nn(C(=S)Nc3ccccc3)cc2-c2ccnc3ccccc23)n1 | inactive
22 | CCc1ccc(CCOc2ccc(CC3SC(=O)NC3=O)cc2)nc1 (stereo unspecified) | inactive
23 | COc1cc(Oc2ccnc3cc(OC)c(OC)cc23)ccc1NC(=O)NC(C)c1nccs1 (stereo unspecified) | inactive
24 | Cc1ccnc(NS(=O)(=O)c2ccc(NC(=O)Nc3ccc(S(=O)(=O)Nc4nccc(C)n4)cc3)cc2)n1 | 10.9 µM (active)
25 | Nc1cccc(S(=O)(=O)N2CCCN(S(=O)(=O)c3ccc4c(c3)OCCO4)CC2)c1 | inactive
26 | COc1ccccc1[C@H](c1cccc2ccccc12)[C@@](C)(C#N)C(=O)N1CCC(c2cccc(C(F)(F)F)c2)CC1 | 17.2 µM (active)
27 | Cc1cc2c(F)c(Oc3ncnn4cc(OC[C@@H](C)O)c(C)c34)ccc2[nH]1 | 27.3 µM (active)
28 | COc1ccc(-c2ccc3c(N4CCOCC4)nc(N4C[C@@H](C)O[C@@H](C)C4)nc3n2)cc1CO | 1.37 µM (active)
29 | NC(=O)C1CCCc2c1[nH]c1ccc(Cl)cc21 (stereo unspecified) | inactive
30 | Cc1cc(Nc2nc(N[C@@H](C)c3ncc(F)cn3)ncc2Cl)n[nH]1 | 15.3 µM (active)
31 | COc1cc2nccc(Oc3ccc(NC(=O)NC4CC4)c(Cl)c3)c2cc1C(N)=O | 1.37 µM (active)

Assay: qHTS of pediatric cancer cell lines to identify multiple opportunities for drug repurposing: Primary screen for NB-EBc1 cells (AID 1347095)
Conditions: NB-EBc1 neuroblastoma viability, CellTiter-Glo luminescence, 48 h; series mostly up to 46 µM
Method in brief: as §1

Row | Compound | Potency
32 | Cc1n[nH]c(C)c1Cc1sc2c(c1C(=O)N1C[C@H](O)CO1)c(=O)n(C)c(=O)n2CC(C)C | inactive
33 | COc1ccc2c3n(c(=NC(=O)c4cccnc4)nc2c1OC)CCN3 | 18.7 µM (active)
34 | CC(c1cc2ccccc2s1)N(O)C(N)=O (stereo unspecified) | inactive
35 | CCOc1cc(N2CCC(O)CC2)ccc1Nc1ncc2c(n1)N(C)c1ccccc1C(=O)N2C | 0.833 µM (active)
36 | Cc1cccc(-c2nn(C(=S)Nc3ccccc3)cc2-c2ccnc3ccccc23)n1 | inactive
37 | Fc1ccc(Cl)cc1-c1nc(Nc2ccncc2)c2nccnc2n1 | inactive
38 | O=C(c1cc(Cc2n[nH]c(=O)c3ccccc23)ccc1F)N1CCN(C(=O)C2CC2)CC1 | 10.5 µM (active)
39 | CCc1ccc(CCOc2ccc(CC3SC(=O)NC3=O)cc2)nc1 (stereo unspecified) | inactive
40 | CC[C@H](Nc1ncnc2nc[nH]c12)c1nc2cccc(F)c2c(=O)n1-c1ccccc1 | 14.8 µM (active)
41 | Cc1ccnc(NS(=O)(=O)c2ccc(NC(=O)Nc3ccc(S(=O)(=O)Nc4nccc(C)n4)cc3)cc2)n1 | 14.8 µM (active)
42 | Nc1cccc(S(=O)(=O)N2CCCN(S(=O)(=O)c3ccc4c(c3)OCCO4)CC2)c1 | inactive
43 | COc1ccccc1[C@H](c1cccc2ccccc12)[C@@](C)(C#N)C(=O)N1CCC(c2cccc(C(F)(F)F)c2)CC1 | 6.62 µM (active)
44 | CN(C)C(=O)c1ccc(S(=O)(=O)c2ccc(NC(=O)[C@@](C)(O)C(F)(F)F)c(Cl)c2)cc1 | inactive
45 | O=c1ncn2nc(Sc3ccc(F)cc3F)ccc2c1-c1c(Cl)cccc1Cl | inactive
46 | COc1c(Cl)cc2c([nH]c3cnccc32)c1NC(=O)c1cccnc1C | inactive
47 | CCn1c(-c2nonc2N)nc2c(C#CC(C)(C)O)ncc(OC[C@H]3CCCNC3)c21 | 18.7 µM (active)
48 | Cc1cc2c(F)c(Oc3ncnn4cc(OC[C@@H](C)O)c(C)c34)ccc2[nH]1 | 13.2 µM (active)
49 | COc1ccc(-c2ccc3c(N4CCOCC4)nc(N4C[C@@H](C)O[C@@H](C)C4)nc3n2)cc1CO | 1.48 µM (active)
50 | CNC(=O)c1ccccc1Sc1ccc2c(/C=C/c3ccccn3)n[nH]c2c1 | 1.5 µM (active)
51 | NC(=O)C1CCCc2c1[nH]c1ccc(Cl)cc21 (stereo unspecified) | inactive
52 | C[C@H](NC(=O)Cc1cc(F)cc(F)c1)C(=O)N[C@@H]1C(=O)N(C)c2ccccc2-c2ccccc21 | inactive
53 | Cc1cc(Nc2nc(N[C@@H](C)c3ncc(F)cn3)ncc2Cl)n[nH]1 | 18.7 µM (active)
54 | COc1cc2nccc(Oc3ccc(NC(=O)NC4CC4)c(Cl)c3)c2cc1C(N)=O | 0.0935 µM (active)
55 | Cc1ccccc1C(C(=O)NC1CCCC1)N(C(=O)Cn1cnc2ccccc21)c1cccc(F)c1 (stereo unspecified) | inactive
56 | COc1cccc2cc(-c3nc(C4CCC(C(=O)O)CC4)n4ncnc(N)c34)[nH]c12 (stereo unspecified) | 1.66 µM (active)
